In all, about 190,000 compounds went through this assay and about 4,000 (2.1%) were called active. No stated cut-off is given here; in the data, active means inhibition above about 58%; inactive means the rest, inconclusive results apart; tested in S. cerevisiae. Only a selection was taken, and actives are over-represented in it overall.
Experiment: growth inhibition of WT strain, primary screen, mitochondrial fusion inhibitor project, WT and mutant strains, chemical genetic (AID 1362)
Settings: mitochondrial fusion phenotypic screen, at 10 µM
[1] = WT strain, growth inhibition, stronger effect = higher value

Row | Compound | inhibition [1] | inhibition (mutant strain inhibition)
1 | c1ccc2c(CSCc3nc4ccccc4[nH]3)cccc2c1 | 74.6% (active) | 69.3%
2 | CCCNC(=O)CN(Cc1ccccc1F)S(=O)(=O)c1ccc(C)cc1 | -13.2% (inactive) | -40.4%
3 | C=CCC(CC=C)(C(N)=O)c1ccccc1 | -18.5% (inactive) | 6.11%
4 | Cc1ccc(S(=O)(=O)Cc2cc(-c3ccc(Cl)cc3)no2)cc1 | 17.1% (inactive) | 12.1%
5 | COCCNc1nc2nonc2nc1N1CCCC1c1nccs1 (stereo unspecified) | 17.4% (inactive) | 12.6%
6 | Cc1ccc(S(=O)(=O)Nc2nc(N)n(-c3ccccc3)n2)cc1 | -0.46% (inactive) | 3.67%
7 | CN(C)S(=O)(=O)c1cccc(C(=O)Nc2cccnc2)c1 | -9.84% (inactive) | 2.94%
8 | c1n[nH]c(NCc2ccc3c(c2)OCO3)n1 | 76.9% (active) | 23%
9 | O=[N+]([O-])c1ccc(Oc2ccc(F)cc2Br)c2ccncc12 | 68.7% (active) | 58.1%
10 | COc1cccc(CC2(CO)CCN(Cc3cnc(-c4cccc(C)c4)nc3)CC2)c1 | -0.71% (inactive) | -25.4%
11 | OC(COc1ccccc1)Cn1cc(Br)cn1 (stereo unspecified) | 5.35% (inactive) | -3.45%
12 | O=C(Nc1ccc2ccccc2c1)Nc1ccc2snnc2c1 | 88.1% (active) | 77.8%
13 | COc1ccc(C)cc1NC(=O)c1ccc(-c2ccc(C(C)=O)cc2)o1 | 15.7% (inactive) | 5.74%
14 | O=C(Nc1ccccc1)c1nnsc1S(=O)(=O)c1ccc(Cl)cc1 | 98.5% (active) | 97.8%
15 | O=C(CN1C(=O)/C(=C\c2ccc(C(F)(F)F)cc2)Sc2ccccc21)NCc1ccco1 | 49% (inactive) | 3.15%
16 | c1ccc(C2c3[nH]c4ccccc4c3CCN2Cc2cccn2-c2cccnc2)nc1 (stereo unspecified) | -2.92% (inactive) | -2.59%
17 | COC(=O)C1C(=O)NCC1c1ccc(C)cc1 (stereo unspecified) | 19.4% (inactive) | 13.7%
18 | CCCCN(CC)CCNC(=O)CCNC(=O)Cn1ccc2ccccc2c1=O | -12.2% (inactive) | 5.97%
19 | COc1ccc(Cl)cc1N(CC(=O)N1CCCCC1)S(C)(=O)=O | 11.8% (inactive) | 0.08%
20 | CCN1CCC2(CCN(Cc3cn[nH]c3-c3ccc(OC)c(F)c3)C2)C1 (stereo unspecified) | -2.46% (inactive) | -5.08%
21 | Cc1ccc(C(=O)/C=C/c2c(C)nn(-c3ccccc3)c2Cl)cc1 | 59.5% (active) | -6.72%

Row | Compound | inhibition [1] | inhibition (mutant strain inhibition)
22 | COc1ccc(-c2ccc(CCC(=O)O)n2-c2ccc(O)cc2)cc1 | -12.3% (inactive) | -2.11%
23 | O=C(Nc1ccc(Cl)cn1)c1ccc2c(c1)OCCO2 | 27.3% (inactive) | 29%
24 | O=C(Nc1ccc2nc3n(c(=O)c2c1)CCCCC3)c1ccccc1Cl | -2.99% (inactive) | -3.04%
25 | Cc1ccc(NC(=S)N(CCN2CCCCC2)Cc2ccco2)cc1C | 8.12% (inactive) | 24.1%
26 | CC1=CC=CC2=N/C(=N\S(=O)(=O)c3ccc(F)cc3F)c3ccccc3CN12 | 7.93% (inactive) | -4.27%
27 | Cc1ccc(CN(Cc2cccnc2)C(=S)Nc2cc(Cl)ccc2C)cc1 | 65.8% (active) | 29.6%
28 | CCOc1ccc(C2c3[nH]c4ccccc4c3CCN2Cc2cn(CC)nc2C)cc1 (stereo unspecified) | 36% (inactive) | 39.9%
29 | Cc1ccccc1NC(=O)CNc1ccccc1N1CCCCC1 | 67.2% (active) | 13.6%
30 | COc1ccc(OC)c(NC(=O)CN2CCN(C(=O)c3ccco3)CC2)c1 | -14.9% (inactive) | -24.9%
31 | CCOc1ccc(/C=C(/NC(=O)c2ccccc2)C(=O)NCCC(=O)O)cc1 | -9.33% (inactive) | 4.17%
32 | Cc1cc(-c2nnc(CCC(=O)NC(c3ccccc3)c3ccccc3)o2)no1 | 7.01% (inactive) | 6.86%
33 | CCCc1cc(-c2n[nH]c(=S)n2Cc2ccccc2)cs1 | 65.6% (active) | 36.1%
34 | COc1ccc(NC(=O)c2nc(-n3nc(C)cc3C)ccc2Cl)cc1Cl | 5.72% (inactive) | -16.9%
35 | Cc1cc(C(C)(C)C)cc(S(=O)(=O)Nc2ccc(C(=O)O)cc2)c1C | -13% (inactive) | 10.3%
36 | O=C(CC(O)(C(F)(F)F)C(F)(F)F)Nc1ccc(Cl)c(Cl)c1 | 84.6% (inactive) | 85.2%
37 | Cc1nnc(SCC(=O)N2c3ccccc3C(C)(c3ccc(Cl)cc3)CC2(C)C)s1 (stereo unspecified) | 68.9% (active) | 10.2%
38 | CC(NC(=S)Nc1ccc(OC(F)F)cc1)c1ccc(F)cc1 (stereo unspecified) | 42.7% (inactive) | -13.6%
39 | COc1ccc(CN2CC(C(=O)NCCN3CCN(c4ccccc4F)CC3)CC2=O)cc1 (stereo unspecified) | 5.07% (inactive) | 14.3%
40 | NS(=O)(=O)c1ccc(NC(=S)NC(=O)c2cccc(Br)c2)cc1 | 11% (inactive) | 20.3%
41 | COc1ccc(C2CC(=O)Nc3sc(=N)c4c(N)c(C#N)c(N)nc4c32)cc1OC (stereo unspecified) | -16.8% (inactive) | -4.44%
42 | COC(=O)Cc1nc2ccccc2[nH]1 | 16.6% (inactive) | 14%

Row | Compound | inhibition [1] | inhibition (mutant strain inhibition)
43 | O=C1NC(Nc2nc3ccccc3s2)(C(F)(F)F)C(=O)N1C1CCCCC1 (stereo unspecified) | 68.5% (active) | 15.8%
44 | OCC1(CCc2ccccc2)CCN(Cc2ccc3nsnc3c2)CC1 | 9.84% (inactive) | 25.4%
45 | CS(=O)(=O)N(Cc1ccccc1Cl)c1ccc(C(=O)NCc2cccnc2)cc1 | 1.43% (inactive) | 5.31%
46 | Cc1cc(C)c2nc(NC(=O)c3ccc4c(c3)OCO4)sc2c1 | 14.1% (inactive) | -21.7%
47 | O=S1(=O)CCC(NC(=S)SCc2ccccc2Br)C1 (stereo unspecified) | -2.13% (inactive) | 13.4%
48 | CN(C)C=NC(=O)c1cccn1-c1ncc(C(F)(F)F)cc1Cl | 17.4% (inactive) | -2.64%
49 | CSC1=N/C(=C\C=C\c2cccs2)C(=O)S1 | 70.3% (active) | 37.4%
50 | CCC(=O)c1ccc(OCC(O)CN2CCN(c3cccc(C(F)(F)F)c3)CC2)cc1 (stereo unspecified) | 10.7% (inactive) | 17.1%
51 | COc1cc(SC#N)ccc1N=Cc1c(C)[nH]n(-c2ccc(C)cc2)c1=O | 81.4% (active) | 11.6%
52 | CCCc1ccc(OCC(=O)NNC(=S)NC(=O)c2ccco2)cc1 | 87.8% (inactive) | 88.2%
53 | O=C(Oc1cccc(O)c1)C1CCCCC1 | -7.96% (inactive) | 7.95%
54 | CCc1nc2ccccc2c(C(=O)NCc2ccc(OC)cc2)c1C | -7.63% (inactive) | -13.1%
55 | COc1cc(NC(=S)N2CCCC(C)C2)c(OC)cc1Cl (stereo unspecified) | -3.52% (inactive) | 1.38%
56 | O=C(CSc1nnc(-c2cccs2)n1Cc1ccccc1)N1CCc2ccccc2C1 | 70.4% (active) | 40.2%
57 | CC(C)NC(=S)N1CCN(S(C)(=O)=O)CC1 | -2.96% (inactive) | 11.2%
58 | Cc1ccc(-n2nc3c(c2NC(=O)c2ccc4c(c2)OCO4)CSC3)c(C)c1 | 84% (active) | 3.65%
59 | CCOC(=O)c1[nH]ncc1CN1CCCC(C(=O)c2ccc(OC)cc2C)C1 (stereo unspecified) | 3.7% (inactive) | 9.86%
60 | COc1cc(C)c(Cl)cc1S(=O)(=O)n1ccnc1 | 3.86% (inactive) | -5.05%
61 | CCOC(=O)C1(Cc2cccc(OC)c2)CCN(Cc2csc(C(C)=O)c2)CC1 | 25.6% (inactive) | 25%
62 | COc1ccc(Br)cc1CN(C)CC(=O)Nc1cc([N+](=O)[O-])ccc1OC | -3.27% (inactive) | 14%
63 | CN(C(=O)COc1ccccc1)c1nnc(-c2ccncc2)s1 | 22.6% (inactive) | 9.04%

Row | Compound | inhibition [1] | inhibition (mutant strain inhibition)
64 | N#CCSc1nn(-c2ccc(F)cc2)c(=S)s1 | 4.11% (inactive) | -30.5%
65 | Cc1cccc(NC(=S)Nc2ccc3cn[nH]c3c2)c1 | 3.94% (inactive) | -1.45%
66 | O=C1COc2ccc(C(=O)COC(=O)C3CC(O)CN3S(=O)(=O)c3ccc(Cl)cc3)cc2N1 (stereo unspecified) | 7.83% (inactive) | 0.3%
67 | CCN(CC)C(=O)Cn1cc(S(=O)(=O)CC(=O)NCc2ccc3c(c2)OCO3)c2ccccc21 | -10.5% (inactive) | 4.73%
68 | COc1cc(NC(=O)CN(C)S(=O)(=O)c2ccc3nc(C)sc3c2)cc(OC)c1 | 5.19% (inactive) | 4.68%
69 | CN(CCc1cn[nH]c1)C(=O)CC1C(=O)NCCN1Cc1cccc(Oc2ccccc2)c1 (stereo unspecified) | 0.86% (inactive) | 0.64%
70 | Cc1ccc(/C=N/NC(=O)COc2ccccc2-c2ccccc2)cc1 | 93.7% (active) | 20.8%
71 | COc1cccc2cc(S(=O)(=O)c3ccc(C)cc3)/c(=N/NS(=O)(=O)c3ccc(C)cc3)oc12 | -19.1% (inactive) | 0.47%
72 | COc1ccc(CCN=C2SCC(=O)N2Cc2ccccc2)cc1OC | -7.75% (inactive) | -8.9%
73 | CC(C)(C)N(CC#CCC(O)(c1ccccc1)C1CCCC1)CCO (stereo unspecified) | -9.77% (inactive) | -9.45%
74 | Cc1cc2ccccc2n1CCC(=O)O | 7.54% (inactive) | 5.92%
75 | C=CCn1c(-c2ccc3[nH]c(C)c(C)c3c2)n[nH]c1=S | 9.01% (inactive) | 0.81%
76 | Cc1cc(C)n(-c2nnc(N3CCN(c4ccccc4)CC3)nn2)n1 | 12.1% (inactive) | 10.8%
77 | CC(=O)OC(COc1ccc(F)cc1)Cn1cnc2ccccc21 (stereo unspecified) | -0.37% (inactive) | 4.78%
78 | S=C(NCCc1ccccc1)NCC1CCCO1 (stereo unspecified) | -1.69% (inactive) | 7.51%
79 | COc1cc(CNC2CCCCC2)c(Br)cc1OC1CCCC1 | 18.3% (inactive) | 20.6%
80 | c1ccc(-c2cc3c(NCC4COc5ccccc5O4)ncnc3s2)cc1 (stereo unspecified) | 82% (active) | 45.9%
81 | Cc1cc(C)c(C#N)c(SCC(=O)Nc2ccccc2)n1 | 9.11% (inactive) | -9.66%
82 | CNC(=O)CN1C(=O)c2ccccc2S1(=O)=O | 12.2% (inactive) | -7.85%
83 | CCn1c(SCC(=O)Nc2cc(C)c(Cl)cc2OC)nnc1-c1ccco1 | 23% (inactive) | 32.2%
